The source of these data is PubChem BioAssay AID1030 (National Center for Advancing Translational Sciences (NCATS), 2008).

The campaign covered roughly 220,000 compounds. About 16,000 (7.3%) were called active. Where a call stands in place of a potency, no number is given. Roughly 25% stayed inconclusive and do not appear here. Calls follow the shape of the dose curve; as a rule, active = well fitted inhibition curve with a large enough effect (not every such curve was filed as active); inconclusive = small, poorly fitted or top-dose-only effect, or another doubt; inactive = no such curve, though single readings can be large or run the other way. The full list was thinned out, with actives kept by preference.
Potency is read from the fitted curve at half-maximal effect.

The assay deals with Aldehyde dehydrogenase 1A1 (Homo sapiens) (UniProt P00352). Briefly: qHTS Assay for Inhibitors of Aldehyde Dehydrogenase 1 (ALDH1A1). To be noted: Purified ALDH1A1, NADH fluorescence, propionaldehyde substrate; series mostly up to 75.3 µM. A general note: Quantitative high-throughput screening tests each substance at several concentrations.
Aldehyde dehydrogenase 1A1 (Homo sapiens), sequence (P00352 whole entry, looked up): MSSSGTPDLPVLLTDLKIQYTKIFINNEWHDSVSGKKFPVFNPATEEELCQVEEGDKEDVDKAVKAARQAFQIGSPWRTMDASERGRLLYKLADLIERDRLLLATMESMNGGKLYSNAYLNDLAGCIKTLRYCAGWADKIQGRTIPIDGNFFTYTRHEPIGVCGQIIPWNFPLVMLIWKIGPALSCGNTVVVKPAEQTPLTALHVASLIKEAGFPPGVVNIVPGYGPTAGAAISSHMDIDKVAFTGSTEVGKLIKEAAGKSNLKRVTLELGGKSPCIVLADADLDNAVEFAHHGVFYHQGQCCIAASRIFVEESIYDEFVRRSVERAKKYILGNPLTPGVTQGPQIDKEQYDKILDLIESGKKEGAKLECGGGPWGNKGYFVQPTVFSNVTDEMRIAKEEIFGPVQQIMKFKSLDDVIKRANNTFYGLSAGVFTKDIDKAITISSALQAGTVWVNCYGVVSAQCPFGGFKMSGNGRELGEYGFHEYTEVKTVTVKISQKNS
In the case of `Cc1ccc(NC(=O)c2ccccn2)cc1S(=O)(=O)N1CCOCC1`, the Potency entry was “inactive”.

Take `CCOC(=O)Cc1ncccc1C(=O)Nc1ccc(OC)cc1`: the Potency entry was “inactive”.

With `COC(=O)C1=C(C(=O)OC)[C@@H]2N(Cc3ccccc3)c3ccccc3[C@@]23C[C@@H](C(=O)OC)N(S(=O)(=O)c2ccc(C(F)(F)F)cc2)C3=N1`, the activity, negative = inhibition was 3.2% [at 13.5 µM] (inactive).

Consider `CCOc1ccc(N(CC(=O)OC)S(=O)(=O)c2c(C)noc2C)cc1`, for which the Potency result was “inactive”.

With `O=C(Nc1ccccc1)c1nnsc1S(=O)(=O)c1ccc(Cl)cc1`, the Potency was 2.24 µM (active).

As for `O=C(CCl)N(Cc1cccc([N+](=O)[O-])c1)c1cccc(Cl)c1`, the Potency was 0.158 µM (active).

For `O=c1c2ccccc2nnn1CSc1nnnn1-c1ccccc1`, the Potency entry was “inactive”.

As for `COc1cccc(NC(=O)CN(C)S(=O)(=O)c2ccc(C)cc2)c1`, the Potency result is “inactive”.

Turning to `O=C(CSc1nnc(-c2ccco2)n1CC1CCCO1)c1ccccc1` (stereo unspecified), the Potency is 25.1 µM (active).

Turning to `Cc1ccc(C2C3=C(Nc4[nH]n(-c5ccccc5)c(=O)c42)c2ccccc2C3=O)cc1` (stereo unspecified), the Potency is 11.2 µM (active).

In the case of `Cc1cccc(N2C(=O)C3C(c4ccccc4)OC4(C(=O)c5ccccc5C4=O)C3C2=O)c1` (stereo unspecified), the Potency result was “inactive”.

Turning to `COc1cc2nc(CN(C)Cc3ccc(F)cc3)[nH]c(=O)c2cc1OC`, the Potency entry was “inactive”.

Consider `Nc1c(Cl)cc(S(N)(=O)=O)cc1S(N)(=O)=O`, for which the Potency entry is “inactive”.

As to `C/C(Nc1ccc2oc(=O)ccc2c1)=C1/C(=O)CC2[C@@H]1C2(C)C` (stereo partly specified), the Potency was 3.98 µM (active).

Regarding `COc1ccc(-c2nc3c(c4c2C[C@H](c2ccccc2)OC4)CN(C(=O)C2CC2)CC3)c(C)c1`, the Potency was 0.398 µM (active).

`O=S(=O)(NCCc1ccccc1)c1ccccc1`: the Potency result was “inactive”.

As to `O=C1N=C2SCCN2/C1=C\c1c(Cl)cccc1Cl`, the Potency entry is “inactive”.

As to `COC(=O)NNC1=CC(=O)CC(C)(C)C1`, the Potency result is “inactive”.

In the case of `C=CCN(c1ccccc1C(=O)NCC(=O)OCC)S(=O)(=O)c1ccc(C)cc1`, the Potency result was “inactive”.

Take `CC(C)n1c(=O)[nH]c2cc(C(=O)Nc3ccccc3)ccc21`: the Potency result was “inactive”.

With `N#Cc1ccc(OCc2nnc(-c3ccc([N+](=O)[O-])cc3)o2)cc1`, the Potency result was “inactive”.

As for `O=C(Cn1cc(C(F)(F)F)ccc1=O)N/N=C/c1ccc(Cl)cc1Cl`, the Potency result is “inactive”.

For `CCN1C(=O)/C(=C2/Sc3ccccc3N2CCCS(=O)(=O)O)SC1=S`, the Potency entry is “inactive”.

Turning to `COCc1cc(C(C)=O)ccc1OC`, the Potency entry is “inactive”.

Take `CCN(CC(=O)NCCc1ccccc1)S(=O)(=O)c1ccc(C)cc1`: the Potency entry was “inactive”.

`COc1ccccc1NC(=O)COC(=O)Cc1ccc(S(=O)(=O)N2CCCCC2)s1`: the Potency entry was “inactive”.

Take `COC(=O)CNC(=O)c1ccc(OC2CCN(C(=O)C3CC3)CC2)cc1`: the Potency result was “inactive”.

`COc1cc(NC(=O)COC(=O)c2cnc(C)cn2)c(C)cc1[N+](=O)[O-]`: the Potency entry is “inactive”.

Regarding `COc1ccc(CCNC(=O)CC2SC(=Nc3cc(C)cc(C)c3)NC2=O)cc1OC` (stereo unspecified), the Potency is 12.6 µM (active).

Take `COc1ccccc1CNS(=O)(=O)c1ccc(C)cc1`: the Potency entry was “inactive”.

As to `O=C1c2ccccc2S(=O)(=O)N1CC(O)Cn1c2ccccc2c2ccccc21` (stereo unspecified), the Potency was 14.1 µM (active).

For the compound `CN(C)c1ccnc(Nc2ccc(F)cc2)c1C#N`, the Potency entry is “inactive”.

With `COc1ccc(C(CCN(Cc2ccc(OC)c(OC)c2)C(=O)CCl)c2ccccc2)cc1` (stereo unspecified), the Potency was 3.55 µM (active).

Turning to `Cc1[nH]nc(SCC(=O)NCC(C)C)c1[N+](=O)[O-]`, the Potency result is “inactive”.

On to `CC(=O)c1c(C)[nH]c(C(=O)Nc2cc(S(=O)(=O)N(C)C)ccc2C)c1C`, for which the Potency result was “inactive”.

Take `Cc1cc(NC(=O)CN2CCCC(C)C2)n(-c2nc3ccccc3s2)n1` (stereo unspecified): the Potency entry was “inactive”.

For `CCn1c(=O)cc(SCC(=O)NCCC2=CCCCC2)c2ccccc21`, the Potency was 14.1 µM (active).

Consider `COc1cccc(-n2c(Cc3cc(=O)[nH]c(=O)[nH]3)nnc2SCC(=O)Nc2ccccc2)c1`, for which the Potency result was “inactive”.

For the compound `CCOC(=O)c1c(CN(C)C)n(-c2ccccc2)c2cc(Br)c(O)cc12`, the Potency result is “inactive”.

Consider `Cc1ccc(N(CCC(=O)O)S(=O)(=O)c2cccc(C(F)(F)F)c2)cc1`, for which the Potency entry is “inactive”.

In the case of `Cc1nc2ccccc2n1CC(=O)N/N=C/c1cccnc1`, the Potency result is “inactive”.

Regarding `CSc1ccc(CNCCN2CCOCC2)cc1`, the Potency result was “inactive”.

`O=C(N/N=C/c1cccc([N+](=O)[O-])c1)C1CC(=O)N(c2ccc(Br)cc2)C1` (stereo unspecified): the Potency entry is “inactive”.

For the compound `CSCCC(NC(=O)c1ccc(=O)n(C)n1)c1nc2ccccc2[nH]1` (stereo unspecified), the Potency entry was “inactive”.

As to `Cc1ccc(-n2c(O)c(C=Nc3ccc(S(=O)(=O)Nc4ncccn4)cc3)c3ccccc3c2=O)cc1C`, the Potency result is “inactive”.

Regarding `Cn1cc(/C=C/C(=O)N2CCCC(C(=O)c3ccc(C(F)(F)F)cc3)C2)cn1` (stereo unspecified), the Potency entry was “inactive”.

`CCOC(=O)COc1cc(O)c2c(=O)cc(-c3ccccc3)oc2c1`: the Potency result was “inactive”.

For `O=C(O)C1CC=CCC1C(=O)Nc1ccccc1C(=O)N1CCN(c2ccccc2)CC1` (stereo unspecified), the Potency result was “inactive”.

In the case of `Cc1ccc(S(=O)(=O)N(C)C)cc1NC(=O)COC(=O)C1COc2ccccc2O1` (stereo unspecified), the Potency entry is “inactive”.

Consider `CCc1cc2c(SCC(=O)Nc3ncc(Cl)c(C)c3Cl)ncnc2s1`, for which the Potency result was “inactive”.

For `CCCCn1c(=S)[nH]c2ccccc2c1=O`, the Potency result was “inactive”.

With `CSc1nnc2c(n1)OC(c1cn(C)c3ccccc13)N(C(C)=O)c1ccccc1-2` (stereo unspecified), the Potency was 3.98 µM (active).

For `Cc1c(CCC(=O)O)c(=O)oc2cc3occ(-c4ccccc4)c3cc12`, the Potency result was “inactive”.

Take `CC(C)c1cnc(NC(=O)Cc2ccccc2)s1`: the Potency entry was “inactive”.

For the compound `COCCCNCC(=O)Nc1sc(C)c(C)c1C(=O)OC`, the Potency was 11.2 µM (active).

With `COC(=O)c1ccc(-c2noc(CN(Cc3ccccn3)CC3CCCO3)n2)cc1` (stereo unspecified), the Potency result was “inactive”.

In the case of `O=C(COc1ccc2c(C(F)(F)F)cc(=O)oc2c1)Nc1ccc2c(c1)OCCO2`, the Potency result was “inactive”.

Regarding `CCc1nnc(NC(=O)CSc2nc3ccccc3c(=O)n2CCCOC)s1`, the Potency result was “inactive”.

For the compound `CNc1ccc([N+](=O)[O-])cc1C(=O)O`, the Potency entry is “inactive”.

In the case of `CC(CNC(=O)c1ccc(Br)o1)NC(=O)c1ccc(Br)o1` (stereo unspecified), the Potency is 28.2 µM (active).

On to `CC(NC(=O)CC1SC(N)=NC1=O)c1ccccc1` (stereo unspecified), for which the Potency entry is “inactive”.

On to `COc1ccc(C(CCNCc2ccccc2F)c2ccc(F)cc2)cc1` (stereo unspecified), for which the Potency result is “inactive”.

`CCOCCCNCc1ccc(OCc2ccc(F)cc2)c(OC)c1`: the Potency result was “inactive”.

With `CCCCC(=O)Nc1ccc2c(c1)OCCO2`, the Potency entry is “inactive”.

On to `CCOc1ccc(NC(=O)CN(C)CC(=O)NC(C)c2ccccc2)cc1OCC` (stereo unspecified), for which the Potency entry is “inactive”.

Turning to `COc1ccc(C(=O)Nc2ccc(CN3CCOCC3)cc2)cc1`, the Potency result is “inactive”.
